Reference: PubChem BioAssay AID1159580 (chemical genetic matrix, 2015)
Screen size: about 5,500 compounds; about 2,000 (36%) were called active. About 18% were inconclusive and are not listed. Rule as the data show it: active = normalized growth mostly below about 0.91 (no sharp cut-off); inconclusive = no clear call, values can overlap the other calls; inactive = mostly above about 0.92. The list shows a part of the results.

Test: chemical genetic growth profiling, strain panel (AID 1159580);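 also: tested at 20 µM; growth read once vehicle control cultures reached saturation at 30 °C; 1 = growth at the plate median or of vehicle wells; lower values mean less growth of the strain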
Settings: S. cerevisiae deletion strains, growth OD
[1] = locus YAR019C, strain CDC15, hits give low values
[2] = locus YBL105C, strain PKC1, hits give low values
[3] = locus YBR135W, strain CKS1, hits give low values
[4] = locus YBR136W, strain MEC1, hits give low values
[5] = locus YBR160W, strain CDC28, hits give low values
[6] = locus YDL017W, strain CDC7, hits give low values
[7] = locus YDL028C, strain MPS1, hits give low values
[8] = locus YDL101C, strain DUN1, hits give low values
[9] = locus YDL108W, strain KIN28, hits give low values
[10] = locus YDL132W, strain cdc53, hits give low values
[11] = locus YDL214C, strain PRR2, hits give low values
[12] = locus YDR052C, strain DBF4, hits give low values
[13] = locus YDR054C, strain cdc34, hits give low values
[14] = locus YDR226W, strain ADK1, hits give low values
[15] = locus YDR477W, strain SNF1, hits give low values
[16] = locus YER123W, strain YCK3, hits give low values
[17] = locus YER133W, strain GLC7, hits give low values
[18] = locus YFL009W, strain cdc4, hits give low values
[19] = locus YFL029C, strain CAK1, hits give low values
[20] = locus YFR003C, strain YPI1, hits give low values
[21] = locus YFR019W, strain FAB1, hits give low values
[22] = locus YFR028C, strain CDC14, hits give low values
[23] = locus YGR040W, strain KSS1, hits give low values
[24] = locus YGR052W, strain FMP48, hits give low values
[25] = locus YGR092W, strain DBF2, hits give low values
[26] = locus YHR030C, strain SLT2, hits give low values
[27] = locus YHR079C, strain IRE1, hits give low values
[28] = locus YHR082C, strain KSP1, hits give low values
[29] = locus YHR205W, strain SCH9, hits give low values
[30] = locus YIL147C, strain SLN1, hits give low values
[31] = locus YJL095W, strain BCK1, hits give low values
[32] = locus YJL128C, strain PBS2, hits give low values
[33] = locus YJL157C, strain FAR1, hits give low values
[34] = locus YJR016C, strain ILV3, hits give low values
[35] = locus YJR066W, strain TOR1 (second series), hits give low values
[36] = locus YJR066W, strain TOR1, hits give low values
[37] = locus YKL048C, strain ELM1, hits give low values
[38] = locus YKL067W, strain YNK1, hits give low values
[39] = locus YKL101W, strain HSL1, hits give low values
[40] = locus YKL193C, strain SDS22, hits give low values
[41] = locus YKL203C, strain TOR2, hits give low values
[42] = locus YLR113W, strain HOG1, hits give low values
[43] = locus YLR133W, strain CKI1, hits give low values
[44] = locus YLR403W, strain SFP1, hits give low values
[45] = locus YML070W, strain DAK1, hits give low values
[46] = locus YMR001C, strain CDC5, hits give low values
[47] = locus YMR205C, strain PFK2 (second series), hits give low values
[48] = locus YMR277W, strain FCP1, hits give low values
[49] = locus YNL006W, strain LST8, hits give low values
[50] = locus YNL020C, strain ARK1, hits give low values
[51] = locus YNL161W, strain CBK1, hits give low values
[52] = locus YNL183C, strain NPR1, hits give low values
[53] = locus YNL207W, strain RIO2, hits give low values
[54] = locus YNL222W, strain SSU72, hits give low values
[55] = locus YNL307C, strain MCK1 (second series), hits give low values
[56] = locus YOL078W, strain AVO1, hits give low values
[57] = locus YOL136C, strain PFK27, hits give low values
[58] = locus YOR061W, strain CKA2, hits give low values
[59] = locus YOR119C, strain RIO1, hits give low values
[60] = locus YOR231W, strain MKK1, hits give low values
[61] = locus YOR329C, strain SCD5, hits give low values
[62] = locus YPL031C, strain PHO85, hits give low values
[63] = locus YPL153C, strain RAD53, hits give low values
[64] = locus YPL204W, strain HRR25, hits give low values
[65] = locus YPL209C, strain IPL1, hits give low values
[66] = locus YPL256C, strain CLN2, hits give low values
[67] = locus YPR025C, strain CCL1, hits give low values
[68] = locus YPR106W, strain ISR1, hits give low values
[69] = locus YPR111W, strain DBF20, hits give low values
[70] = strain NNK1, hits give low values
[71] = strain TSCII, hits give low values

Measured: normalized growth

Oc1c(Cl)cc(Cl)cc1C=Nc1ccc(Sc2ccccc2)nc1Sc1ccccc1
active: [11] 0.675 | [15] 0.6 | [17] 0.635 | [23] 0.684 | [25] 0.217 | [26] 0.322 | [27] 0.472 | [28] 0.599 | [29] 0.462 | [31] 0.414 | [33] 0.56 | [36] 0.482 | [37] 0.734 | [38] 0.584 | [39] 0.674 | [42] 0.667 | [43] 0.585 | [44] 0.49 | [47] 0.59 | [50] 0.566 | [55] 0.517 | [58] 0.392 | [59] 0.652 | [60] 0.509 | [62] 0.598 | [63] 0.535 | [64] 0.577 | [66] 0.619
inactive: [1] 0.938 | [2] 0.958 | [3] 0.954 | [4] 0.954 | [5] 0.954 | [6] 0.956 | [7] 0.922 | [8] 0.97 | [9] 0.945 | [10] 0.95 | [12] 0.968 | [13] 0.95 | [14] 0.956 | [16] 0.7 | [18] 0.945 | [19] 0.943 | [20] 0.955 | [21] 0.916 | [22] 0.942 | [24] 0.616 | [30] 0.939 | [32] 0.913 | [34] 0.961 | [35] 0.771 | [40] 0.945 | [41] 0.748 | [45] 0.727 | [46] 0.943 | [48] 0.929 | [49] 0.942 | [51] 0.957 | [52] 0.606 | [53] 0.962 | [54] 0.938 | [56] 0.955 | [57] 0.693 | [61] 0.948 | [65] 0.951 | [67] 0.95 | [68] 0.956 | [69] 0.941 | [70] 0.965 | [71] 0.95

Oc1c(Br)cc(Br)cc1/C=N\n1cnnc1
active: [11] 0.588 | [15] 0.308 | [16] 0.452 | [17] 0.483 | [23] 0.391 | [24] 0.323 | [25] 0.116 | [26] 0.307 | [27] 0.246 | [28] 0.32 | [29] 0.0783 | [31] 0.26 | [33] 0.412 | [36] 0.287 | [37] 0.289 | [38] 0.503 | [39] 0.225 | [41] 0.244 | [42] 0.369 | [43] 0.305 | [44] 0.122 | [45] 0.606 | [47] 0.355 | [50] 0.259 | [52] 0.354 | [55] 0.138 | [57] 0.517 | [58] 0.15 | [59] 0.237 | [60] 0.316 | [62] 0.303 | [63] 0.416 | [64] 0.348 | [66] 0.462 | [70] 0.289
inactive: [1] 0.938 | [2] 0.942 | [3] 0.943 | [4] 0.943 | [5] 0.958 | [6] 0.943 | [7] 0.941 | [8] 0.915 | [9] 0.945 | [10] 0.947 | [12] 0.947 | [13] 0.933 | [14] 0.947 | [18] 0.954 | [19] 0.949 | [20] 0.945 | [21] 0.791 | [22] 0.958 | [30] 0.907 | [34] 0.951 | [35] 0.728 | [40] 0.943 | [46] 0.903 | [48] 0.931 | [49] 0.927 | [51] 0.944 | [53] 0.942 | [54] 0.944 | [56] 0.926 | [61] 0.934 | [65] 0.95 | [67] 0.946 | [68] 0.918 | [69] 0.918 | [71] 0.938

Oc1c(Br)cc(Br)cc1C=Nc1ccccn1
active: [11] 0.221 | [15] 0.417 | [16] 0.119 | [17] 0.288 | [21] 0.111 | [23] 0.437 | [24] 0.179 | [25] 0.16 | [26] 0.133 | [27] 0.135 | [28] 0.161 | [29] 0.118 | [31] 0.132 | [33] 0.165 | [35] 0.368 | [36] 0.141 | [37] 0.55 | [38] 0.213 | [39] 0.375 | [41] 0.348 | [42] 0.154 | [43] 0.165 | [44] 0.167 | [45] 0.113 | [47] 0.211 | [49] 0.895 | [50] 0.14 | [52] 0.146 | [55] 0.23 | [57] 0.116 | [58] 0.114 | [59] 0.341 | [60] 0.12 | [62] 0.296 | [63] 0.23 | [64] 0.304 | [66] 0.155
inactive: [2] 0.969 | [3] 0.965 | [4] 0.967 | [5] 0.965 | [6] 0.958 | [7] 0.96 | [9] 0.978 | [12] 0.968 | [14] 0.989 | [20] 0.952 | [22] 0.984 | [30] 0.965 | [32] 0.937 | [34] 0.974 | [46] 0.962 | [51] 0.968 | [53] 0.965 | [54] 0.96 | [61] 0.963 | [65] 0.967 | [67] 0.968 | [68] 0.962 | [69] 0.953 | [70] 0.947
